Compound activity from PubChem BioAssay.
Hits are enriched below; roughly 19% of the tested compounds scored in any of these assays.
HT1080 IDH1KD tx = qHTS for induction of synthetic lethality in tumor cells producing 2HG: qHTS for the HT-1080-IDH1KD cell line | HT-1080 IDH1 knockdown viability, ATP luminescence, 48 h | Potency, µM (titrated, usually from 46.1 µM), inactives show at the highest dose activity, negative = toxicity, actives largely listed as cytotoxic | 360,000 tested, 2% active;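 also: 0% = DMSO wells and -100% = cell-free medium wells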
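After a 2 h attachment period, IDH1KD HT-1080 cells took pin-transferred compound for 48 h at 37 °C; ATP-based luminescence after 10 min room-temperature reagent incubation reported viability.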
KB-V1 MDR tox = qHTS assay for MDR1-selective chemotherapeutics: Primary screen using the drug-selected MDR subline cells KB-V1; KB-V1 MDR cells viability, CellTiter-Glo, 72 h; Potency, µM (top dose mostly 46.1 µM), most hits filed as cytotoxic; 400,000 tested, 3.4% active; also: nearly all actives have a fitted effect of over 60% in size
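KB-V1, DMEM (no phenol red) + 10% FBS; cpd pin-transferred, titration series; 72 h, 37 degrees C; CellTiter-Glo, luminescence. Data normalized, curve-fit.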
HT1080NT lethal = qHTS for induction of synthetic lethality in tumor cells producing 2HG: qHTS for the HT-1080-NT fibrosarcoma cell line; Potency, µM (highest dose often 46.1 µM), for the others: at the highest dose activity, negative = less viability, usual class: cytotoxic; HT-1080-NT fibrosarcoma viability, CellTiter-Glo ATP luminescence, 48 h; 360,000 tested, 1.6% active;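 also: NT is the 2HG producing partner of a matched IDH1 knockdown line; 0% = DMSO-treated cells and -100% = media-only wells without cells; nearly all actives have a fitted effect of over 55% in size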
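HT-1080-NT fibrosarcoma cells (2HG-overproducing), 750 cells/well in RPMI with 5% FBS, dosed after 2 h and incubated 48 h at 37C. CellTiter-Glo luminescence normalized to DMSO and no-cell wells; concentration-response curves fitted and classed.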
DT40 TDP1 no CPT = qHTS for Inhibitors of human tyrosyl-DNA phosphodiesterase 1 (TDP1): qHTS in cells in absence of CPT; DT40 Tdp1-/- hTDP1 cells, no CPT, ATP luminescence, 48 h; Potency, µM (highest dose often 46.2 µM), without a hit: at the top dose activity change, negative = growth inhibition, actives largely listed as inhibitors; 420,000 tested, 15% active; also: nearly all actives have a fitted effect of over 55% in size
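A cellular qHTS used chicken DT40 cells lacking endogenous Tdp1 but carrying stably transfected human TDP1. Compounds were applied without camptothecin, and cell growth kinetics were judged by ATP-dependent luminescence after ≥48 hr.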
KB-3-1 cytotox = qHTS assay for MDR1-selective chemotherapeutics: Primary screen using the parental adenocarcinoma cell KB-3-1. KB-3-1 viability, CellTiter-Glo ATP luminescence, 72 h. Potency, µM (doses to about 46.1 µM), most hits filed as cytotoxic. 400,000 tested, 1.4% active; also: nearly all actives have a fitted effect of over 60% in size
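Cytotoxicity in the drug-sensitive parental line KB-3-1 was scored as loss of CellTiter-Glo luminescence following 72 h incubation with compound. Values come from curve fitting of normalized concentration-response data.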
TDP1 cell CPT = qHTS for Inhibitors of human tyrosyl-DNA phosphodiesterase 1 (TDP1): qHTS in cells in presence of CPT. chicken DT40 Tdp1-/-;hTDP1 cells + 20 nM CPT, ATP luminescence, 48 h. Potency, µM (top dose mostly 46.2 µM), without a hit: top-dose activity change, negative = growth inhibition, actives largely listed as inhibitors. 420,000 tested, 12% active. AID 686979, 2013; also: nearly all actives have a fitted effect of over 55% in size
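Cell growth measured by CellTiter-Glo luminescence after a minimum 48 h, 37 C compound exposure with 20 nM CPT in Tdp1-knockout DT40 cells stably expressing hTDP1, seeded 400/well; qHTS titration format.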
An asterisk follows results filed as active; i = inactive; ? = inconclusive; nt = not tested or not shown; [ ] = remark or other dose. Calls follow the shape of the dose curve; as a rule, active = well fitted curve in the direction sought with a large enough effect; inconclusive = small, poorly fitted or top-dose-only effect, or another doubt; inactive = no such curve, though single readings can be large; an effect the other way counts as inactive or inconclusive. Unless noted, % is scaled to controls: 0 for no effect and ±100 for the full control effect; potency is read from the fitted curve at half-maximal effect.

SMILES	HT1080 IDH1KD tx	KB-V1 MDR tox	HT1080NT lethal	DT40 TDP1 no CPT	KB-3-1 cytotox	TDP1 cell CPT
NS(=O)(=O)c1ccc(NC(=O)c2ccc(S(=O)(=O)N3CCCCCC3)cc2)cc1	0.4%	i	-7.7%	?	i	?
CCCc1c(C(=O)N/N=C(\C)c2ccc3c(c2)OCO3)nnn1-c1nonc1N	7.1%	i	-0.2%	3.0%	i	-8.2%
Cc1cc2nc(-c3ccccc3)c(Cc3ccccc3)n2c(C)c1Br	-16.4%	i	?	?	i	23.1µM*
Cc1cc(C)c(NC(=O)Nc2ccc3snnc3c2)c(C)c1	nt	i	nt	18.4µM*	i	?
COc1ccc(-c2nsc(NC(=O)c3cccc(OC)c3)n2)cc1	nt	nt	nt	20.6µM*	nt	?
CCCc1nc2oc3c(NCCN(C)C)ncnc3c2c2c1CCCC2	?	i	-19.5%	16.4µM*	?	18.4µM*
CC(C)(C)[C@H]1COC(=O)[C@@H](Cc2ccc(F)cc2)C/C=C\C[C@@H](CC(=O)N[C@H](CO)Cc2ccccc2)C(=O)N1	-7.7%	i	-4.1%	?	i	?
O=C(NC1CCCCC1)C(c1ccncc1)N(C(=O)c1csnn1)c1ccc(F)cc1 (centres undefined)	-5.4%	i	15.0%	-9.2%	i	-11.4%
Cc1c(NC(=O)Nc2cccc(C(F)(F)F)c2)c(=O)n(-c2ccccc2)n1C	7.0%	i	7.4%	20.1%	i	8.8%
Clc1ccc(C2=NNC(=NCc3ccc4c(c3)OCO4)SC2)cc1	10.4%	20.6µM*	-1.9%	5.8µM*	?	10.3µM*
CN1C(=O)C2(c3ccccc31)C1CCCC=C1C(C#N)=C(N)C2(C#N)C#N (centres undefined)	?	i	3.5%	?	i	-29.3%
CCN(CC)S(=O)(=O)c1cc(NC(=O)CSc2n[nH]c(N)n2)ccc1C	9.4%	i	0.3%	1.4%	i	-0.2%
O=C(CCC(=O)N1CCOc2ccc(Cl)cc21)NCCN1CCOCC1	8.9%	i	2.6%	-3.8%	i	4.5%
COc1ccc(C)cc1NC(=O)CSc1nc(=O)n(Cc2ccncc2)c2c1CCC2	nt	i	nt	?	i	?
CC1(C(=O)NCc2cccc(C(F)(F)F)c2)CCN1Cc1cc2ccccc2o1 (centres undefined)	?	i	?	18.4µM*	i	25.9µM*
COc1ccc(NC(=O)c2ccc3c(c2)nnn3C2CCCC2)cc1Cl	nt	i	nt	-24.7%	i	-2.4%
O=C(N/N=C/c1cc([N+](=O)[O-])ccc1O)c1cccc2cc[nH]c12	9.2µM*	i	?	4.11µM*	?	6.51µM*
COc1cc(OC)cc(-c2c(-c3cccs3)c3cc(-c4ccc(C(N)=O)cc4)ccc3n2C)c1	8.5%	i	9.7%	16.4µM*	?	?
CCOc1ccc2nc(NC(=O)CS(=O)(=O)c3ccc(Cl)cc3)sc2c1	nt	i	nt	16.4µM*	?	?
Cc1cc(C)c(OCC(=O)N/N=C/c2ccc3c(c2)OCO3)c(C)c1	13µM*	i	18.4µM*	5.8µM*	?	2.91µM*
Cn1nnnc1SCCNCc1ccc(Cl)cc1	2.7%	i	24.9%	-13.3%	i	-21.1%
CC(C)(C)c1ccc(OCC(=O)NNC(=S)NC(=O)c2ccccc2[N+](=O)[O-])c(Br)c1	18.4µM*	?	?	16.4µM*	?	23.1µM*
CCCCCCCCN1[C@@H](CC(=O)OC)c2cc(F)ccc2S1(=O)=O	-2.6%	?	6.5%	12.6µM*	i	?
COc1ccc(OCC2NCCc3cc(OC)c(OC)cc32)cc1 (centres undefined)	-5.1%	i	-12.6%	?	i	?
CCCCn1nnnc1C(c1cc2ccccc2o1)N1CCN(C/C=C/c2ccccc2)CC1 (centres undefined)	?	?	?	16.4µM*	?	20.6µM*
SMILES	HT1080 IDH1KD tx	KB-V1 MDR tox	HT1080NT lethal	DT40 TDP1 no CPT	KB-3-1 cytotox	TDP1 cell CPT
COc1ccc(-n2nnnc2C(c2cc3ccccc3o2)N2CCN(C/C=C/c3ccccc3)CC2)cc1 (centres undefined)	-12.4%	i	-16.0%	14.6µM*	i	23.1µM*
CC(C)(C)N1C(=O)c2ccccc2NC(=O)C1C(=O)Nc1ccc2c(c1)OCCO2 (centres undefined)	15.5%	i	18.8%	-17.2%	i	?
COc1cccc(NC2=C(NCCO)C(=O)c3ccccc3C2=O)c1	?	i	?	?	i	?
COc1cc(N(C(=O)Cc2cccs2)C(C(=O)NC2CCCCC2)c2cccc(OC)c2OC)ccc1-n1cnnn1 (centres undefined)	1.3%	i	3.1%	25.9µM*	i	11.6µM*
Cc1sc2nc(CN3CCCCC3)nc(Cl)c2c1C	1.2%	i	4.1%	16.4µM*	i	?
O=C(C=C1NCCN1)c1ccccc1	8.8%	?	3.8%	-7.6%	i	15.5%
CCOc1ccc(/C=N/NC(=O)c2cc3c(OC)cc(OC)c(OC)c3[nH]2)cc1	?	i	?	?	i	?
Cc1nn(-c2ccccc2)c(C)c1C(=O)OC(C)C(=O)NC1CCCCC1C (centres undefined)	-2.2%	?	-0.4%	20.6µM*	i	13µM*
